From PubChem BioAssay AID1233 (SRMLSC, 2008)
Results with a measured potency or affinity are listed apart. Unmarked numbers belong to inactive results.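 How the source made its calls: active means a dose-response curve fit returns a half-maximal inhibitory concentration, extrapolated values included; inactive means the fit returns no such concentration.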

What follows are compounds tested against HMG-CoA reductase [Enterococcus faecalis] (UniProt Q9FD70) (assay: class II HMG-CoA reductase inhibition potency – biochemical, Enterococcus faecalis, confirmation (AID 1233;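 further: 0% = full reaction carrier wells and 100% = background wells lacking mevalonate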)). Conditions: purified E. faecalis HMGR, NADPH absorbance 340 nm kinetics; series mostly up to 100 µM; inhibition: at the top concentration.

Row | Compound | inhibition
1 | Cc1ccc(NC2=C(N3CCOCC3)C(=O)c3ccccc3C2=O)cc1 | -1.54%
2 | COc1ccc(NCc2nnc(SCCN3CCCCC3)n2-c2ccc(C)cc2)cc1 | -4.43%
3 | COCCNC(=O)C1c2cc(OC)c(OC)cc2C(=O)N(C)C1c1cccnc1 (stereo not drawn) | -0.13%
4 | Cc1nnc(SCc2ccccc2Cl)n1CC1CCCO1 (stereo not drawn) | -1.03%
5 | C=CCn1cnc2c(c1=O)c1nc3ccccc3nc1n2/N=C/c1cc(OC)c(OC)c(OC)c1 | -0.47%
6 | O=C(CN1CCC2(CC1)OCCO2)c1ccc2cc[nH]c2c1 | 1.36%
7 | CC(C)c1ccc(NC(=O)COC(=O)/C=C/c2cccc(Br)c2)cc1 | -6.09%
8 | O=C(c1cccs1)N(c1ccc(F)cc1)C1C=CS(=O)(=O)C1 (stereo not drawn) | -5.9%
9 | O=C(NN1S(=O)(=O)c2ccccc2S1(=O)=O)c1ccc(Br)cc1 | -12.5%
10 | COCC(C)NC(=O)CSc1nc(-c2ccccc2)c(-c2ccccc2)o1 (stereo not drawn) | -5.68%
11 | COc1ccc(Cl)cc1NC(=O)CN(c1ccccc1)S(=O)(=O)N(C)C | -8.3%
12 | CCOC(=O)c1nnn(-c2ccc(OC)cc2)c1N | -6.25%
13 | CCOCC(=O)OCC(=O)Nc1cc(OC)c([N+](=O)[O-])cc1C | -10.1%
14 | CCOC(=O)/C(C#N)=C1/C(=O)N(Cc2ccccc2)c2ccccc21 | -7.29%
15 | Cc1cccc(Nc2nnc(SCC(=O)Nc3ncc(C(F)(F)F)cc3Cl)s2)c1C | -4.11%
16 | O=c1cc(CSc2ccc([N+](=O)[O-])cc2)nc2sccn12 | -5.01%
17 | CN(C)c1ccc(P(=O)(OCc2ccccc2)C(O)c2ccncc2)cc1 (stereo not drawn) | -0.24%
18 | COc1cc(C)nc(Oc2ccc(OCCOc3ccccc3)nn2)n1 | -3.5%
19 | COc1cccc(C2NC(=O)NC(O)(C(F)(F)F)C2C(=O)c2cccnc2)c1OC (stereo not drawn) | -8.84%

Row | Compound | inhibition
20 | Cc1cc(C=O)c2c(c1)C=CC1(Oc3ccccc3C(=O)N1C)O2 (stereo not drawn) | -7.06%
21 | Cc1cccc(N/N=C(\C#N)S(=O)(=O)C(C)(C)C)c1 | -3%
22 | COc1ccc(/C=C/C(=O)NC(=S)NNC(=O)c2cccnc2)cc1OC | -3.52%
23 | CCOc1ccc(OCCCC(=O)Nc2nc3ccccc3[nH]2)cc1 | -5.68%
24 | CC1CN(C(=O)c2cccc(S(=O)(=O)Nc3ccc(Cl)cc3)c2)CC(C)O1 (stereo not drawn) | -0.91%
25 | Cc1cc(N2CCN(c3nc(-c4ccc([N+](=O)[O-])cc4)cs3)CC2)c2ccccc2n1 | -5.17%
26 | CCOC(=O)c1ccc(Nc2nc(C(=O)OCC)nc3ccccc23)cc1 | -2.7%
27 | CN(C)c1ccc(N=C/C=C2\N(C)c3ccccc3C2(C)C)cc1 | 1.95%
28 | O=C(CC1SCCNC1=O)Nc1ccc(F)c(Cl)c1 (stereo not drawn) | -8.26%
29 | O=C(COC(=O)c1ccncc1)Nc1ccccc1 | -4.19%
30 | CCOc1ccc(C2C(C#N)=C(N)Oc3cc(C)oc(=O)c32)cc1 (stereo not drawn) | -1.84%
31 | COc1cc(OC)c(C(=O)NC2CC(C)(C)NC(C)(C)C2)cc1OC | -0.58%
32 | COc1ccccc1C(=O)NCC(=O)NC1CCCc2ccccc21 (stereo not drawn) | -2.96%
33 | COc1ccc(CNC(=O)C2CCCN2S(=O)(=O)c2ccc(Cl)cc2)cc1 (stereo not drawn) | -4.97%
34 | CCCc1nc(NCc2ccccn2)c2nnn(Cc3ccccc3F)c2n1 | -4.22%
35 | CC(C)(C)Cc1nnc(NS(=O)(=O)c2ccccc2)s1 | -3.39%
36 | COc1ccc(CCNC(=O)CCNC(=O)c2ccc(Cl)cc2)cc1OC | -6.35%
37 | CCN(CC)CCCCCOc1ccccc1OC | -1.77%
38 | CC(=O)N1CCN(S(=O)(=O)c2ccc(C)c([N+](=O)[O-])c2)C1C(C)C (stereo not drawn) | -2.57%
